Hit rate of the full screen: of about 360,000 compounds, about 25,000 (6.9%) were called active. Inconclusive results (about 9%) are left out. Calls come from the whole dose curve; as a rule, active = well fitted inhibition curve with a large enough effect; inconclusive = small, poorly fitted or top-dose-only effect; inactive = flat fitted curve, though single readings scatter. Shown is part of a subset that was picked to be rich in actives. Where a call stands in place of a potency, no number is given.

The record followed here is PubChem BioAssay AID588342 (National Center for Advancing Translational Sciences (NCATS), 2011).
Potency is the fitted concentration of half-maximal effect.

Sequence of Luciferin 4-monooxygenase (Photinus pyralis) (P08659 whole entry, looked up): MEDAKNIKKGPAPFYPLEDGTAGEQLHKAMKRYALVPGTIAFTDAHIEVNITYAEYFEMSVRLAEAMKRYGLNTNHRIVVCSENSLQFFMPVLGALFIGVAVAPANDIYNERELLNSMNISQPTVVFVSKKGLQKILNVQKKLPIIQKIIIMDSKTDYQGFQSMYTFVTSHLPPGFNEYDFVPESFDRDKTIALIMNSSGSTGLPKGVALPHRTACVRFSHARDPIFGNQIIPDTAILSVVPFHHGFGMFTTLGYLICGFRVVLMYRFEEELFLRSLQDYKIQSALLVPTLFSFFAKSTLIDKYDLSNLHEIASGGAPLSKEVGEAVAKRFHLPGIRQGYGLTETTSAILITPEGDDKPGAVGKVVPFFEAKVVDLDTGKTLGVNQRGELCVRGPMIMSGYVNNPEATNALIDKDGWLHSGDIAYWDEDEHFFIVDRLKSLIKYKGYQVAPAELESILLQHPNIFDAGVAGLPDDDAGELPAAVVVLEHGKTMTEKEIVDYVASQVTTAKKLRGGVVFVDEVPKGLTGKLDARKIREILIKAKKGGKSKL

The assay deals with Luciferin 4-monooxygenase (Photinus pyralis) (UniProt P08659). The assay can be described thus: qHTS profiling assay for firefly luciferase inhibitor/activator using purifed enzyme and Km concentrations of substrates (counterscreen for miR-21 project). Note: nearly all actives have a fitted effect of over 55% in size. The note with it: purified FLuc, luminescence inhibition; series mostly up to 57.5 µM. The procedure, abridged:
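Biochemical qHTS of compounds, final roughly 60 µM downward over six points, against 10 nM purified firefly luciferase using Km concentrations of substrates (10 uM D-luciferin, 10 uM ATP) in Tris acetate pH 7.5 buffer; luminescence output.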
Background: Quantitative high-throughput screening tests each substance at several concentrations.
As to `COc1ccc(/C=C/C(=O)N2CCCC2)cc1OC`, the Potency entry was “inactive”.

As for `CCc1cccc(C)c1NS(=O)(=O)c1ccc(-c2cc(C)no2)s1`, the Potency entry is “inactive”.

As to `CCOc1ccc(N2CC(c3nc4ccccc4n3CCOc3ccc(OC)cc3)CC2=O)cc1` (configuration not stated), the Potency result is “inactive”.

For the molecule `COc1ccc(/C=C2/C(=O)N(c3ccccc3)N=C2C)c(OC)c1`, the Potency was 15.1 µM (active).

In the case of `COC(=O)c1ccc(CSc2ccc(S(=O)(=O)N3CCCCC3)cn2)cc1`, the Potency entry is “inactive”.

In the case of `Cc1ccc2nc(NC(=O)c3nc(SCc4ccccc4F)ncc3Cl)sc2c1`, the Potency result is “inactive”.

On to `O=C(CN1CCCSc2ccccc21)N1CCN(S(=O)(=O)c2cccc(F)c2)CC1`, for which the Potency result was “inactive”.

For the molecule `O=C(NCc1ccccc1CN1CCCC1)c1cccc(S(=O)(=O)Nc2ccc(F)cc2)c1`, the Potency entry is “inactive”.

In the case of `CN(c1ccccc1)S(=O)(=O)c1cccc(NC(=O)Cc2c(F)cccc2Cl)c1`, the Potency result is “inactive”.

Consider `N#Cc1c(-c2ccccc2)cc(-c2ccccc2)nc1SCC(=O)O`, for which the Potency entry was “inactive”.

Consider `CC(C)(C)OC(=O)N1CCC(c2c(C(=O)NCCc3ccsc3)cnn2-c2ccc(F)cc2F)CC1`, for which the Potency entry is “inactive”.

Turning to `O=C(NCc1ccc(F)cc1)c1ccc2nc(N3CCCCC3)sc2c1`, the Potency entry was “inactive”.

Consider `COc1ccc(CC(=O)NCC(=O)N/N=C/c2cc(Br)ccc2OC)cc1`, for which the Potency result was “inactive”.

As to `COC(=O)c1ccc(NS(=O)(=O)c2cc3c4c(c2)C(C)C(=O)N4CCC3)cc1` (configuration not stated), the Potency result was “inactive”.

For the molecule `CCCCCc1ccc(-c2cn(Cc3ccc4ccccc4c3)nn2)cc1`, the Potency entry was “inactive”.

As for `CN1CCN(c2ccc(S(=O)(=O)Nc3ccccc3)cc2[N+](=O)[O-])CC1`, the Potency entry was “inactive”.

On to `Cc1ccc(OC(=O)c2ccccc2C(=O)OCC(F)(F)C(F)F)cc1`, for which the Potency result is “inactive”.

In the case of `COc1ccc(NC(=O)CS(=O)(=O)c2ccccc2)cc1`, the Potency result is “inactive”.

Consider `Cc1cc(C)nc(SCc2nnc(SCC(=O)Nc3ncc(C)s3)n2Cc2ccco2)n1`, for which the Potency entry is “inactive”.

For the molecule `CCC(C)Nc1oc(-c2ccc(COc3ccc(Cl)cc3)o2)nc1C#N` (configuration not stated), the Potency result was “inactive”.

In the case of `CC(=N\NC(=O)c1cc(Br)ccc1O)/C(=N/O)C(=O)Nc1ccccc1`, the Potency is 15.1 µM (active).

Take `COC(=O)c1ccccc1NS(=O)(=O)c1ccc2c(c1)CCCN2C(C)=O`: the Potency entry is “inactive”.

For `O=C(CCSCc1ccccc1F)N1CCN(c2ccc(Cl)cc2)CC1`, the Potency result was “inactive”.

`CC(C)Cn1c(=O)c2ccccc2n2c(CCC(=O)N3CCN(c4cccc(Cl)c4)CC3)nnc12`: the Potency result is “inactive”.

Turning to `O=C(NCCc1cccc(F)c1)C1CCCN(c2nc3ccccc3s2)C1` (configuration not stated), the Potency result was “inactive”.

`Clc1ccc(CSc2nnc(/C=C/c3ccccc3)o2)c(Cl)c1`: the Potency entry was “inactive”.

`O=C(O)c1ccc(Cn2c(SCc3ccc(F)cc3)nc3ccncc32)cc1`: the Potency was 16.9 µM (active).

For the molecule `Cc1cc(C)nc(N2CCC(C(=O)Nc3ccc4c(c3)OCCO4)CC2)n1`, the Potency entry is “inactive”.

For `c1ccc(C2=Nc3cccc4cccc(c34)N2)cc1`, the Potency is 15.1 µM (active).

`Cc1c(C(=O)Nc2cccc(Cl)c2)cn2c(nc3ccccc32)c1C#N`: the Potency entry is “inactive”.

With `C/C=C/C=C/C(=O)O`, the Potency result was “inactive”.

Consider `CC(=O)O[C@H]1c2ccccc2-c2ccccc2[C@@H]1OC(C)=O`, for which the Potency result is “inactive”.

As for `CCC(=O)NC(=S)Nc1ccc(NC(=O)c2ccco2)c(Cl)c1`, the Potency entry is “inactive”.

With `COc1ccc(-c2c(C)c3ccc(O)c(CN4CCN(C)CC4)c3oc2=O)cc1OC`, the Potency entry is “inactive”.

Regarding `Cc1cc(NC(=O)CSc2nc(=O)cc(N)n2-c2ccc(F)cc2)no1`, the Potency entry is “inactive”.

For the molecule `Cc1cccc(-n2c(Cc3cc(=O)[nH]c(=O)[nH]3)nnc2SC(C)C)c1`, the Potency result is “inactive”.

`CSc1ccc(CCNC(=O)CS(=O)(=O)Cc2nc(-c3ccccc3F)oc2C)cc1`: the Potency result is “inactive”.

For the molecule `O=S(=O)(NCc1ccccc1Br)c1ccccc1Br`, the Potency result is “inactive”.

`O=C(Nc1cc(C(F)(F)F)ccc1Cl)c1ccc2c(c1)CCN2S(=O)(=O)c1ccccc1`: the Potency entry is “inactive”.

For the molecule `O=C(CSc1ccc(-c2ccco2)nn1)Nc1cccc(F)c1`, the Potency was 12 µM (active).

Turning to `COc1cc(/C=N\NC(=O)c2nonc2N)c(OC)cc1Br`, the Potency result was “inactive”.

As for `Cc1cc(Cl)c2oc(C(=O)NC(C)c3ccncn3)c(C)c2c1` (configuration not stated), the Potency result was “inactive”.

As for `Cc1ccc(S(=O)(=O)Cc2cc(-c3ccc(Cl)cc3)no2)cc1`, the Potency entry was “inactive”.

Turning to `CCOc1ccccc1NC(=O)C1CCCN(S(=O)(=O)c2cn(C)cn2)C1` (configuration not stated), the Potency result is “inactive”.

As for `CNC(=S)N/N=C/c1cn(Cc2ccc(C)cc2)c2ccccc12`, the Potency entry was “inactive”.

As to `CC(/C=C/c1ccco1)=N/NC(=O)C1COc2ccccc2O1` (configuration not stated), the Potency result was “inactive”.

Take `Cc1c(C(=O)Nc2ccccn2)oc2ccc(Br)cc12`: the Potency was 2.13 µM (active).

In the case of `CCOC(=O)N1CCN(C(=O)COC(=O)c2cccc(S(C)(=O)=O)c2)CC1`, the Potency entry is “inactive”.

For `CC(=O)c1ccc(N2CCN(CC(O)c3ccccc3)CC2)cc1` (configuration not stated), the Potency entry is “inactive”.

Regarding `CCOc1cccc(-c2nn3c(-c4ccccn4)nnc3s2)c1`, the Potency result is “inactive”.

Consider `COc1ccc2ncc3c(-c4ccc(C)c(C)c4)nn(CC(=O)NC4CCCC4)c3c2c1`, for which the Potency result is “inactive”.

Turning to `CCCOC(=O)Nc1ccccc1C(N)=O`, the Potency entry is “inactive”.

As to `CCOC(=O)c1oc2ccccc2c1NC(=O)c1cccs1`, the Potency result was “inactive”.

For the molecule `Cc1nc2ccn(Cc3cccnc3)c(=O)c2cc1C(=O)N1CCN(c2ccccc2F)CC1`, the Potency entry was “inactive”.

Regarding `CCc1cc(C(c2ccccc2OC)N2CCOCC2)c(NC(=O)c2ccccc2)s1` (configuration not stated), the Potency result is “inactive”.

Regarding `Cc1ccsc1C(=O)OCC(=O)c1cc(C)n(CC2CCCO2)c1C` (configuration not stated), the Potency was 0.151 µM (active).

With `Cc1c(CCNC(=O)c2ccc(C(F)(F)F)cc2)sc2nc(-c3ccc(F)cc3)nn12`, the Potency result is “inactive”.

Take `COc1ccccc1Nc1nc(N)nc(N)c1S(=O)(=O)c1ccccc1`: the Potency result was “inactive”.

Consider `CN(C)c1ccc(S(=O)(=O)NCC(=O)NCC2CCCCC2)cc1[N+](=O)[O-]`, for which the Potency entry was “inactive”.

As for `COc1ccc(NC(=O)CN2CCCN(Cc3ccccc3)S2(=O)=O)cc1`, the Potency entry was “inactive”.

As to `Cc1csc(NC(=O)CSc2nc(=O)cc(N)n2-c2ccc(F)cc2)n1`, the Potency entry was “inactive”.

On to `COc1ccc(/C=C(\C#N)C(=O)OCC(=O)N(C)C2CCS(=O)(=O)C2)cc1` (configuration not stated), for which the Potency result was “inactive”.

Turning to `CCN(CC)c1ccc(C(=O)Nn2c(C)nc3ccccc3c2=O)cc1`, the Potency entry was “inactive”.

Regarding `CC(=O)N(C1=C(Cl)C(=O)c2ccccc2C1=O)c1ccc(C(=O)O)cc1`, the Potency was 1.69 µM (active).

With `Fc1ccc(CSc2nnc(-c3cc4c(s3)-c3ccccc3CC4)o2)cc1`, the Potency result was “inactive”.

On to `CCOC(=O)CSc1nnc(CNc2nc(-c3ccccc3)cs2)n1C`, for which the Potency result was “inactive”.

With `COC(=O)c1c(NC(=O)C(C)Oc2ccc(Cl)c(C)c2)sc(C)c1C` (configuration not stated), the Potency entry was “inactive”.

Turning to `O=C(CSc1nc(=O)n(Cc2cccnc2)c2c1CCC2)Nc1ccc(F)cc1F`, the Potency entry was “inactive”.

`CNC(=S)NNC(=O)c1ccc(N(C)C)cc1`: the Potency entry was “inactive”.

Turning to `Cc1ccccc1Nc1nn2c(=O)c3ccc(C(=O)NCCc4ccc(Cl)cc4)cc3nc2s1`, the Potency entry is “inactive”.

`COc1cccc(C(=O)NCC(=O)OCc2cc(=O)n3ccsc3n2)c1`: the Potency result is “inactive”.

Turning to `COc1cccc(OCc2cc(C(=O)N3CCN(C(=O)c4ccco4)CC3)no2)c1`, the Potency was 12 µM (active).

In the case of `Cc1ccc(/C(N)=N/OC(=O)COc2ccc(Cl)c(C)c2)cc1`, the Potency entry was “inactive”.

Regarding `CCOc1ccc2nc(N3CCCC(C(=O)Nc4cc(C)ccc4C)C3)sc2c1` (configuration not stated), the Potency is 2.39 µM (active).

On to `Brc1ccc(-c2nnc(-c3ccccc3)o2)o1`, for which the Potency was 6.01 µM (active).

As for `COc1ccc(NC(=O)C/C(C)=N/NC(=O)c2cnccn2)cc1Cl`, the Potency entry is “inactive”.

In the case of `Cc1c(C(=O)Nc2cccc(-c3nnc4n3CCCCC4)c2)oc2ccccc12`, the Potency was 19 µM (active).

As for `C/C(=N/NC(=O)c1cc(Cl)ccc1O)C12CC3CC(CC(C3)C1)C2`, the Potency is 15.1 µM (active).

On to `Cc1ccc(C(=O)Nc2ccccc2F)cc1S(=O)(=O)N1CCOCC1`, for which the Potency entry was “inactive”.

`COc1ccccc1CNC(=O)C1CCN(C(=O)[C@@H]2Cc3ccccc3CN2)CC1`: the Potency result is “inactive”.

For `COc1ccc(CN2CCN(C(=O)c3cc(C4CC4)nn3-c3ccccc3)CC2)cc1F`, the Potency entry is “inactive”.

On to `CCc1cnc2c(c1SCC(=O)c1ccccc1)c(=O)n(C)c(=O)n2C`, for which the Potency entry is “inactive”.

For `COc1ccc2nc(NC(=O)NC3CCCCC3)sc2c1`, the Potency is 9.53 µM (active).

For `CCN(CC)S(=O)(=O)c1ccc(NC(=O)CN(c2cccc(F)c2)S(C)(=O)=O)cc1`, the Potency result is “inactive”.

On to `COc1ccc(CCN(C(=O)COc2ccccc2)c2nc(-c3ccccc3)cs2)cc1OC`, for which the Potency entry was “inactive”.

As to `O=C1/C(=C/c2cccs2)CCc2ccccc21`, the Potency is 0.757 µM (active).

In the case of `O=C(CNC(=O)c1ccccc1F)c1ccc(Br)cc1`, the Potency is 2.69 µM (active).

For `COc1cccc(/C=N\NC(=O)C2=NNC(=O)C2C)c1O` (configuration not stated), the Potency is 6.01 µM (active).

Turning to `Cc1ccccc1-c1nc(CS(=O)(=O)CC(=O)Nc2cc(Cl)cc(Cl)c2)c(C)o1`, the Potency result was “inactive”.

As to `COc1ccc(NC(=O)c2sc(N3CCOCC3)nc2-c2ccccc2)c(OC)c1`, the Potency result was “inactive”.

On to `Cc1ccc(OC(=O)CCC(=O)Nc2ccc(Br)cc2)cc1`, for which the Potency entry is “inactive”.

Regarding `CC(C)c1ccc(S(=O)(=O)N2CCC3(CC2)OCCO3)cc1`, the Potency result was “inactive”.

`COc1cccc(-c2cc(C(=O)Nc3ccc(C)cc3)[nH]n2)c1`: the Potency result is “inactive”.

Take `Cc1cc(C(=O)N/N=C/c2ccc(O)c([N+](=O)[O-])c2)c(C)n1-c1ccc(F)cc1`: the Potency is 2.39 µM (active).

For the molecule `COCCn1c(C)cc(C(=O)CSc2nnc(C3CC3)n2C2CC2)c1C`, the Potency is 19 µM (active).

For the molecule `Cn1c(=O)oc2cc(S(=O)(=O)CCC(=O)NCCc3ccc(Cl)cc3)ccc21`, the Potency result is “inactive”.

With `O=C(CSc1nc2c(c(=O)[nH]1)CN(Cc1ccc3c(c1)OCO3)CC2)Nc1cc(F)ccc1F`, the Potency result is “inactive”.

Turning to `Cc1ccc(NC(=O)CN2C(=O)C(c3ccc(F)cc3)=NC23CCCCCC3)c(C)c1`, the Potency entry was “inactive”.

For `CCOc1ccccc1C(=O)NCC(c1ccc(N(C)C)cc1)N1CCCC1` (configuration not stated), the Potency entry is “inactive”.

`Cc1ccc(NC(=O)NC2CCCCC2)cc1S(=O)(=O)N1CCOCC1`: the Potency result was “inactive”.

Take `COc1ccc(-c2cc(C(=O)Nc3sc4c(c3C(N)=O)CCCC4)no2)cc1`: the Potency entry was “inactive”.

With `CCc1ccc(Oc2coc3cc(OC(=O)c4cc5ccccc5oc4=O)ccc3c2=O)cc1`, the Potency result was “inactive”.
